The source of these data is PubChem BioAssay (Tox21).

Each structure is given as a SMILES string. Values without a mark were called inactive. Inconclusive results are not listed. Active and inactive are the calls of the source. The call rests on the fitted dose curve; in most records, active means well fitted curve in the direction sought with a large enough effect in the repeat runs; inconclusive means weak or mixed curves; inactive means no such curve, though single readings can be large; an effect the other way counts as inactive or inconclusive.

Assay [1] can be described thus: Human pregnane X receptor (PXR) small molecule agonists, qHTS cell viability counter screen (AID 1346977). Further: nearly all actives have a fitted effect of over 50% in size. Further: potency means the concentration at half of the fitted maximal effect. Summed up: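 PXR-Luc HepG2 cells in medium with 5% charcoal-stripped FBS were pre-incubated 5hr, then exposed to compounds for 24hr at 37C. Viability was read in the same wells by CellTiter-Fluor fluorescence, reagent added after 23hr with a 1hr incubation.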

Assay [2] is described as follows: Caspase-3/7 induction in HepG2 cells by small molecules, qHTS assay (AID 1346978). Further: nearly all actives have a fitted effect of over 15% in size. The procedure, abridged: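 Wild-type HepG2 cells, 2,000/well, settled 5 hr at 37 C and 5% CO2, then compound-treated for 17 hr; caspase-3/7 activity read by luminescent Caspase-Glo 3/7 after 30 min at room temperature.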
Assay [3] can be described thus: Caspase-3/7 induction in CHO-K1 cells by small molecules, qHTS cell viability counter screen (AID 1346979). Further: nearly all actives have a fitted effect of over 35% in size. Further: potency means the concentration at half of the fitted maximal effect. Summed up:
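Wild-type CHO-K1 cells were seeded at 1,500 per well, rested 5hr at 37 C, then exposed to compounds in DMSO. After 16hr, CellTiter-Fluor reagent was added and fluorescence read 1hr later as the viability measure.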

Assay [4] can be described thus: Caspase-3/7 induction in CHO-K1 cells by small molecules, qHTS assay (AID 1346980). Further: nearly all actives have a fitted effect of over 15% in size. Summed up: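 Wild-type CHO-K1 cells exposed to compounds for 17hr at 37 C, 5% CO2. Caspase-3/7 activity then measured by Caspase-Glo 3/7 luminescence after 30min at room temperature.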
A short description of assay [5]: Caspase-3/7 induction in HepG2 cells by small molecules, qHTS cell viability counter screen (AID 1346981). Further: series mostly up to about 92 µM; nearly all actives have a fitted effect of over 30% in size. The procedure, abridged: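 In this quantitative HTS counter screen, compounds delivered in DMSO were left on unmodified HepG2 cells for 16 hr at 37 C. Viability was then determined fluorometrically with CellTiter-Fluor, in parallel with caspase-3/7 induction in the same wells.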

In assay [6] the target is Nuclear receptor subfamily 1 group I member 2 (Homo sapiens) (UniProt O75469). The assay can be described thus: Human pregnane X receptor (PXR) small molecule agonists, qHTS assay (AID 1346982). Further: nearly all actives have a fitted effect of over 35% in size. Further: potency means the concentration at half of the fitted maximal effect. Summed up: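 Reporter HepG2 cells expressing PXR-Luc are cultured in charcoal-stripped FBS (5%), treated with compounds for 24 hr at 37 C, and assayed by ONE-Glo luminescence after 30 min at room temperature.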

In assay [7] the target is Cytochrome P450 2D6 (Homo sapiens) (UniProt P10635). The assay is described as follows: Cytochrome P450 Family 2 Subfamily D Member 6 (CYP2D6) small molecule antagonists: luciferase reporter qHTS assay (AID 1671196). Further: nearly all actives have a fitted effect of over 50% in size. Further: potency means the concentration at half of the fitted maximal effect. Summed up: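 Test chemicals meet CYP2D6 plus proluciferin substrate (10 min, RT); NADPH regenerating solution then drives turnover for 1 h. Detection reagent halts the reaction; luminescence measured after 20 min.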
On the % scale 0 is the no-effect control and ±100 the full control effect.

Sequence of Cytochrome P450 2D6 (Homo sapiens) (P10635 whole entry, looked up): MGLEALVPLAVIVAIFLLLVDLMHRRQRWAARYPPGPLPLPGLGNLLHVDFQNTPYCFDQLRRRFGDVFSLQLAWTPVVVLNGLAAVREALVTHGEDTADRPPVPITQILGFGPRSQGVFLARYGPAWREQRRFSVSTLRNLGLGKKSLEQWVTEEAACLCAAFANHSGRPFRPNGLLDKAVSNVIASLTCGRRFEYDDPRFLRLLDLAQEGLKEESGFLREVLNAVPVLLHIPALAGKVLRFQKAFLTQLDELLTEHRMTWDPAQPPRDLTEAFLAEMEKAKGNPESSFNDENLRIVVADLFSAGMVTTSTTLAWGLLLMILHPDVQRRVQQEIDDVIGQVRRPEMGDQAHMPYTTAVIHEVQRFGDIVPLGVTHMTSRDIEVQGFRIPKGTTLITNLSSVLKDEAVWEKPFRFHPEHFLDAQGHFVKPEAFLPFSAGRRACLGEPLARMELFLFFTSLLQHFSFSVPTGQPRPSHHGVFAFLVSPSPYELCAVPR
Sequence of Nuclear receptor subfamily 1 group I member 2 (Homo sapiens) (O75469 whole entry, looked up): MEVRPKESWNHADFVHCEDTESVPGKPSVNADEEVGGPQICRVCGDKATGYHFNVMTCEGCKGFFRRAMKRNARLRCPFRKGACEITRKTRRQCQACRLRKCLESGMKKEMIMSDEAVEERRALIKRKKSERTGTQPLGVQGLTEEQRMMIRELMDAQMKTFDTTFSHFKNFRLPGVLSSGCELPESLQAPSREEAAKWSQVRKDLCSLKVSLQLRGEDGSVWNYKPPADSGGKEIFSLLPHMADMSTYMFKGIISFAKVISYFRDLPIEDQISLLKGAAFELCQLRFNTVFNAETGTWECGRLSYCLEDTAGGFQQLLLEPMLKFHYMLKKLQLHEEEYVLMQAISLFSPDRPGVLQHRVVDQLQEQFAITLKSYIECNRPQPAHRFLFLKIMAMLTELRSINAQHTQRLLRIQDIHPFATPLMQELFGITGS

As for `CC(=O)OC(C)OC(C)=O`, the Potency entry in assay [1], in assay [2], in assay [3], in assay [5], in assay [6] and in assay [7] was “inactive” in each case. Also, in assay [4], the compound was called inactive.
Turning to `OCc1c2ccccc2cc2ccccc12`, the Potency result in assay [1], in assay [2], in assay [3], in assay [5] and in assay [7] was “inactive” in each case. The result in assay [4] was inactive. In addition, the Potency in assay [6] was 48.7 µM (active).
Take `CC1(C)C(=O)N(Cl)C(=O)N1Br`: the Potency result in assay [1], in assay [2], in assay [3], in assay [5], in assay [6] and in assay [7] was “inactive” each time. In assay [4], the compound was called inactive.
For the compound `CC/C=C\CCOC(=O)C(C)C`, the Potency entry in assay [1], in assay [2], in assay [3], in assay [5], in assay [6] and in assay [7] was “inactive” each time. Moreover, the outcome in assay [4] was inactive.
As to `OCCN(CCO)CCN(CCO)CCO`, the Potency result in assay [1], in assay [2], in assay [3], in assay [5], in assay [6] and in assay [7] was “inactive” in each case. Besides, in assay [4], the outcome was inactive.
As to `CC(C)(C)c1cccc(O)c1`, the Potency entry in assay [1], in assay [2], in assay [3], in assay [5], in assay [6] and in assay [7] was “inactive” each time. For the same compound, the call in assay [4] was inactive.
In the case of `CCCCCCCCOC(=O)CCCCCCCCC(=O)OCCCCCCCC`, the Potency entry in assay [1], in assay [2], in assay [3], in assay [5], in assay [6] and in assay [7] was “inactive” in each case. Besides, the compound was classed as inactive in assay [4].
Regarding `CCCC1CCC(=O)O1` (centres undefined), the Potency entry in assay [1], in assay [2], in assay [3], in assay [5], in assay [6] and in assay [7] was “inactive” each time. For the same compound, the result in assay [4] was inactive.
In the case of `CCOC(=O)NCCC[Si](OCC)(OCC)OCC`, the Potency result in assay [1], in assay [2], in assay [3], in assay [5], in assay [6] and in assay [7] was “inactive” each time. Further, the compound was called inactive in assay [4].
Take `OC[C@H]1O[C@@H](O[C@H]2[C@H](O)[C@@H](O)[C@H](O)O[C@@H]2CO)[C@H](O)[C@@H](O)[C@H]1O`: the Potency entry in assay [1], in assay [2], in assay [3], in assay [5], in assay [6] and in assay [7] was “inactive” in each case. Further, in assay [4], the compound was classed as inactive.
Consider `O=C(O)c1ccccc1Nc1cc(Cl)ccc1C(=O)O`, for which the activity change, negative = cytotoxicity is 7.26% [at 19 µM] in assay [1], 5.08% [at 19 µM] in assay [3] and 3.27% [at 19 µM] in assay [5]. In assay [2], the caspase activation is 0.287% [at 19 µM]. Besides, the caspase-3/7 activation in assay [4] was 1.36% [at 19 µM]. Moreover, in assay [6], the activation was 5.75% [at 19 µM]. Also, in assay [7], the Potency is 1.51 µM (active).
Turning to `CCCCCCCCc1ccc(S(=O)(=O)O)cc1`, the Potency entry in assay [1], in assay [2], in assay [3], in assay [5], in assay [6] and in assay [7] was “inactive” in each case. In addition, in assay [4], the result was inactive.
On to `CCOC(=O)C1CC(=O)C(=C(O)C2CC2)C(=O)C1` (centres undefined), for which the Potency result in assay [1], in assay [2], in assay [3], in assay [5], in assay [6] and in assay [7] was “inactive” throughout. For the same compound, in assay [4], the outcome was inactive.
For `CCC1(C)NC(=O)NC1=O` (centres undefined), the Potency result in assay [1], in assay [2], in assay [3], in assay [5], in assay [6] and in assay [7] was “inactive” in each case. In assay [4], the outcome was inactive.
`Nc1cccc(S(=O)(=O)O)c1`: the Potency result in assay [1], in assay [2], in assay [3], in assay [5] and in assay [6] was “inactive” each time. The result in assay [4] was inactive. For the same compound, in assay [7], the Potency is 71.2 µM (active).
In the case of `CCNCCO`, the Potency entry in assay [1], in assay [2], in assay [3], in assay [5], in assay [6] and in assay [7] was “inactive” each time. The compound was classed as inactive in assay [4].
As for `CC[C@H]1CC[C@H](NCc2cc3c(cc2OC)[C@H]2C[C@H]2C(=O)N3C)[C@H](c2ccccc2)N1`, the Potency is 30.6 µM (active) in assay [1], 24.3 µM (active) in assay [3], 17.2 µM (active) in assay [6] and 7.1 µM (active) in assay [7]. Also, the Potency result in assay [2] and in assay [5] was “inactive” in each case. In assay [4], the call was inactive.
`CCCOCCC`: the Potency result in assay [1], in assay [2], in assay [3], in assay [5], in assay [6] and in assay [7] was “inactive” throughout. Moreover, the result in assay [4] was inactive.
In the case of `Cc1cc2nc(N)sc2cc1C`, the Potency entry in assay [1], in assay [2], in assay [3] and in assay [5] was “inactive” each time. The outcome in assay [4] was inactive. Also, the Potency in assay [6] is 27.6 µM (active); in assay [7], 32 µM (active).
Turning to `CC(C)c1ccccc1`, the Potency entry in assay [1], in assay [2], in assay [3], in assay [5], in assay [6] and in assay [7] was “inactive” throughout. For the same compound, the result in assay [4] was inactive.
`O=C(CCCl)NCc1ccccc1`: the Potency entry in assay [1], in assay [2], in assay [3], in assay [5], in assay [6] and in assay [7] was “inactive” each time. For the same compound, the compound was classed as inactive in assay [4].
Turning to `CC(C)Nc1nc(N)nc(Cl)n1`, the Potency entry in assay [1], in assay [2], in assay [3], in assay [5], in assay [6] and in assay [7] was “inactive” in each case. Moreover, the result in assay [4] was inactive.
On to `COc1cc(C)ccc1C(C)C`, for which the Potency result in assay [1], in assay [2], in assay [3], in assay [5], in assay [6] and in assay [7] was “inactive” each time. In addition, in assay [4], the compound was classed as inactive.
In the case of `CN(C)CCOc1ccccc1Cc1ccccc1`, the Potency result in assay [1], in assay [2], in assay [3], in assay [5], in assay [6] and in assay [7] was “inactive” each time. The result in assay [4] was inactive.
For the compound `CC(C)=CCCC(C)CCOC=O` (centres undefined), the Potency result in assay [1], in assay [2], in assay [3], in assay [5], in assay [6] and in assay [7] was “inactive” throughout. In addition, the compound was classed as inactive in assay [4].
`Cc1cn([C@@H]2O[C@H](CO)[C@@H](O)[C@@H]2F)c(=O)[nH]c1=O`: the Potency result in assay [1], in assay [2], in assay [3], in assay [5], in assay [6] and in assay [7] was “inactive” throughout. Besides, the call in assay [4] was inactive.
Regarding `N#CSCC(=O)O`, the Potency entry in assay [1], in assay [2], in assay [3], in assay [5], in assay [6] and in assay [7] was “inactive” throughout. Besides, in assay [4], the result was inactive.
